# Screening data (PubChem BioAssay)
# Compounds with a hit are over-represented: about 3.5% of the library has one in this group of screens.
# BoNT-A LC inh2: inhibitors of Botulinum neurotoxin A light chain protease | multiplex microsphere protease substrate cleavage, flow cytometry | inhibition, % at 10 µM | 0.17% of 360,000 active; further: plate controls were buffer without enzyme for full effect and enzyme alone for no effect
# BoNT F protease: blocks Botulinum neurotoxin F light chain protease; AID 588497; Multiplex microsphere protease cleavage assay, flow cytometry; inhibition, % at 10 µM; 0.22% of 360,000 active; in the data active means inhibition above about 35%, passing the limit was not always enough; inconclusive means no clear call, values can overlap the other calls; further: plate controls were buffer without enzyme for full effect and enzyme alone for no effect
# Autofluor counter: flagged as autofluorescent in microsphere protease counterscreen; compound autofluorescence counterscreen, microsphere flow cytometry; hits give high values; AID 624483; fluorescence intensity (test concentration not listed); 3.1% of 360,000 active; in the data active means fluorescence intensity above about 16000; inconclusive means no clear call, values can overlap the other calls
# SARS 3CLpro inh: SARS-CoV 3CLpro protease inhibition; P0C6X7; recombinant SARS-CoV 3CLpro, quenched FRET peptide cleavage; inhibition, % at 6 µM; 0.14% of 290,000 active; AID 1706; in the data active means inhibition above about 12%
# Anthrax LF inh2: anthrax lethal factor protease inhibition. P15917. multiplex microsphere protease cleavage assay, LF. inhibition, % at 10 µM. 0.12% of 360,000 active. AID 588501; further: plate controls were buffer without enzyme for full effect and enzyme alone for no effect
# Target sequence (P15917 whole entry, looked up): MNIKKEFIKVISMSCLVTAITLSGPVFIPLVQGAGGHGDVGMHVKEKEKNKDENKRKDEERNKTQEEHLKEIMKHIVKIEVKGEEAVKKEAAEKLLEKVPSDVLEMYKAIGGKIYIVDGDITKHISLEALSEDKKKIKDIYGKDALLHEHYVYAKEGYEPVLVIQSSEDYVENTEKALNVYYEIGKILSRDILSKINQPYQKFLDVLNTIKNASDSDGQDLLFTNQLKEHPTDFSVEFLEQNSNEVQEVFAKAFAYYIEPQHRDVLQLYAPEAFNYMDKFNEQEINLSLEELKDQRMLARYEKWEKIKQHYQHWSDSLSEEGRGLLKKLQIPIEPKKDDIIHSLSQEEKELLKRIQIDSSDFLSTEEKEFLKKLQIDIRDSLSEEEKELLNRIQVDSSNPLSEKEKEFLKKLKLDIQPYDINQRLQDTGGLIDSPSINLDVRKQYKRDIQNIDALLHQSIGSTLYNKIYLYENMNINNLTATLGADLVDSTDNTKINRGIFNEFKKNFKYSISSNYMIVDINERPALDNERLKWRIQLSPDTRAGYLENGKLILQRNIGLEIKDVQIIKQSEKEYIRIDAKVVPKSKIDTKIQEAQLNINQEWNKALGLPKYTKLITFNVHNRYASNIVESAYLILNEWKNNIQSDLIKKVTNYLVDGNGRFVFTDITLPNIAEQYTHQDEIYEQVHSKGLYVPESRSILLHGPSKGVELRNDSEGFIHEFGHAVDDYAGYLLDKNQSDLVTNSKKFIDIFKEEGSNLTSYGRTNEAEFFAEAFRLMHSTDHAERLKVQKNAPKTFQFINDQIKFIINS
# The depositor's hits bear a star; ? = inconclusive; · = no result shown. Unless noted, no stated cut-off is given here; in the data, active means inhibition above about 30%; inconclusive means no clear call, values can overlap the other calls; inactive means below that.
SMILES,BoNT-A LC inh2,BoNT F protease,Autofluor counter,SARS 3CLpro inh,Anthrax LF inh2
COc1ccc(-c2cc(CCCC(=O)NCCc3ccc(OC)cc3OC)no2)cc1,-2,-2,24435*,-4,-2
Cc1cc(C)cc(NC(=O)CC2NCCNC2=O)c1 (configuration not stated),?,-2,16440*,1,-2
Cc1scc(C(=O)N2CCN(S(C)(=O)=O)CC2)c1-c1ccccc1,?,-1,24362*,-3,1
Cc1ccc2nc(CSc3nc(C)cc(C)c3C#N)[nH]c2c1,8,7,21126*,-3,1
Clc1ccc(OCc2nn3c(-c4ccco4)nnc3s2)c(Cl)c1,1,12,9502,-3,-7
COc1ccc(-c2cc3nc(C)cc(C)n3n2)cc1,0,-2,20324*,-6,0
O=C(NC(=S)Nc1cc(Cl)ccc1N1CCOCC1)c1ccc(-c2cccc(Cl)c2)o1,-1,0,16940*,0,0
Brc1ccc(-c2nnc3c4ccccc4nc(N4CCOCC4)n23)cc1,?,14,5395,3,?
CCOC(=O)c1c(NC(C)=O)sc2c(O)cccc12,-5,-6,21384*,2,0
COc1ccc2c(C(=O)CN3CCN(c4ccccc4)CC3)c[nH]c2c1,?,-1,24933*,-6,-2
Cc1ccccc1NC(=S)Nc1ccccn1,-2,37*,9236,-1,-13
Cc1nn(Cc2ccccc2Cl)c(Cl)c1/C=C/C(=O)OCC(=O)NC1CCS(=O)(=O)C1 (configuration not stated),0,-4,4675,6,-1
COC(=O)C1=C(C)OC(N)=C(C#N)C12C(=O)Nc1ccccc12 (configuration not stated),-1,-9,4542,3,-8
CC(C)(C)CNC(=O)c1cccc2c1C(=O)c1ccc(N3CCCC3)cc1S2(=O)=O,4,0,4481,·,5
CC(=O)c1sc(NCc2ccc(C)cc2)nc1C,0,0,3904,-4,-3
C=CCn1c(C)nnc1SCC(=O)c1c(N)n(C2CC2)c(=O)[nH]c1=O,-2,2,6987,·,1
COc1cc2cc(C(c3nnnn3C3CCCCC3)N(C)C3CCCCC3)c(=O)[nH]c2cc1OC (configuration not stated),3,4,22356*,5,2
COc1cc(C2c3c(n[nH]c3C)C(=O)N2c2ccc(Br)cc2)ccc1O (configuration not stated),0,7,3491,-1,0
CCOc1nc(-c2ccccc2)ccc1-c1noc(-c2ccncc2)n1,0,13,8342,-7,0
COc1ccccc1COC(=O)Nc1c(C)nn(C)c1Cl,?,2,18871*,-1,-1
O=C(NCn1cnccc1=O)c1ccccc1,0,0,23239*,-4,-4
CC(=C/c1ccccc1)/C=N/n1c(-c2ccncc2)n[nH]c1=S,-1,-6,4473,5,-2
O=C(NCCCN1CCCC1=O)c1cccc(C(F)(F)F)c1,?,2,20148*,2,3
Cc1ccc(N2C(=O)CC(Sc3cccs3)C2=O)cc1 (configuration not stated),?,?,3820,-3,-1
NC1=Nc2ccccc2Oc2ccccc21,?,-1,16347*,0,-8
SMILES,BoNT-A LC inh2,BoNT F protease,Autofluor counter,SARS 3CLpro inh,Anthrax LF inh2
O=C1CN(C(=O)CSc2nnnn2C2CC2)c2ccccc2N1,0,-13,5709,·,-1
COc1ccc(CNc2cc(C)ccc2C)c(OC)c1OC,0,-7,19482*,-5,-3
CCOc1nc(-c2ccc(OC)cc2)ccc1-c1noc(-c2ccncc2)n1,?,0,23147*,·,-2
CC(C)=CCc1c(O)c(CC=C(C)C)c2c(c1O)C(=O)CC(c1ccc(O)cc1)O2 (configuration not stated),0,-16,5634,1,-4
O=C(COc1ccc(-c2ccccc2)cc1)N1CCN(S(=O)(=O)Cc2ccccc2)CC1,0,1,16462*,2,-4
CC1Cc2ccccc2N1CC(=O)Nc1ccc2c(c1)OCO2 (configuration not stated),11,2,20865*,1,8
COC(=O)CCc1c(C)c(C#N)c2nc3ccccc3n2c1N1CCCC1,3,3,22382*,-4,0
Cc1ccccc1NS(=O)(=O)c1cc(C(=O)N2CCCC2)ccc1C,·,·,·,6,·
Cc1cc(C)n2cc(CSC3=NCCS3)nc2n1,0,-2,2773,2,7
